Most compounds without a hit are left out; they make up all but 10% or so of the library.
LMNA splice mod = LMNA splicing modulation; HeLa LMNA splicing GFP/RFP minigene ratio, 48 h; 200,000 compounds, 0.01% hits; Potency, µM (titrated, usually from 46.1 µM), without a hit: at the top dose ratio change, negative = inhibition, hits mostly inhibitors; active = well fitted inhibition curve with a large enough effect in the signal ratio, with a control signal flat, not every such curve was filed as active; inconclusive = small, poorly fitted or top-dose-only effect, or effect the other way, or a change in a side signal; the % refers to the signal ratio; also: potency is read from the fitted curve at half-maximal effect
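S3 HeLa cells stably expressing lamin A-EGFP splicing minigene plus DsRed2, 600 cells/well, 48 h compound exposure at 37C. Laser-scanning cytometry; analysed as GFP (500-530 nm)/RFP (575-640 nm) total intensity ratio; 0.5% DMSO vehicle.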
PNC inhibitor = blocks assembly of the perinucleolar compartment; PC3M PTB-GFP, PNC prevalence imaging, 16 h; stronger effect = lower value; activity change (PNC), negative = inhibition, % at 10 µM; 140,000 compounds, 3.1% hits; AID 2417;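 active = readout at or below -70, meaning at least 70% loss of cells showing the perinucleolar compartment, a nuclear body marking cancer cells; inconclusive = readout between -30 and a set limit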;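 also: plate controls were DMSO wells for no effect and camptothecin positive control wells for full effect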
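PC3M cells stably expressing PTB-GFP, 750–1000 cells/well, treated 16 h at 37 °C with compound (23 nl of library stock), in duplicate. After paraformaldehyde fixation and Hoechst stain, imaged at 20x; PNC prevalence scored by image analysis.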
Luc counter = counter-screen: inhibitors of Kinase-Glo firefly luciferase; Kinase-Glo luciferase, ATP luminescence, 8 min; 200,000 compounds, 0.28% hits; Potency, µM (titrated, usually from 38.3 µM), for the others: at the highest dose activity change, negative = inhibition, actives largely listed as inhibitors; Q27757; active = well fitted inhibition curve with a large enough effect; inconclusive = small, poorly fitted or top-dose-only effect; also: potency is read from the fitted curve at half-maximal effect; nearly all actives have a fitted effect of over 60% in size
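Luminescence was the read-out, taken after 8-minute incubation at ambient temperature. Luciferase turned over luciferin with 10 uM ATP in imidazole pH 7.2 buffer containing KCl, MgCl2, Tween 20 and BSA.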
HPGD inh = blocks human HPGD enzyme activity. P15428. purified HPGD, NADH fluorescence kinetic, PGE2 substrate. Potency, µM, inactives show top-dose activity change, negative = inhibition, hits mostly inhibitors. 150,000 compounds, 4.3% hits. AID 894; also: potency is read from the fitted curve at half-maximal effect
Target sequence (P15428 whole entry, looked up): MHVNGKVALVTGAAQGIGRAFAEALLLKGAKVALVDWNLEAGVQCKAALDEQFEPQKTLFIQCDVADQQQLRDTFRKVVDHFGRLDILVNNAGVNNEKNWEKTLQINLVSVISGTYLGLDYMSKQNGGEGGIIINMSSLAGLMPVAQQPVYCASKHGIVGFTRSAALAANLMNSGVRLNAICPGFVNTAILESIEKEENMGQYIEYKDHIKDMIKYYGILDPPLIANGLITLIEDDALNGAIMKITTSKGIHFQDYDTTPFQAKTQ
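20 nM HPGD preincubated 15 min at room temperature with compound in 50 mM Tris-HCl pH 8, 0.01% Tween 20. Started with 1 mM NAD+ and 30 uM prostaglandin E2; NADH fluorescence (360/450 nm) read 5 times over 30-s intervals, last minus first.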
ALDH1A1 block = blocks purified human ALDH1A1 activity; P00352; Purified ALDH1A1, NADH fluorescence, propionaldehyde substrate; Potency, µM (series often up to 75.3 µM), for inactives: at the highest dose activity, negative = inhibition, actives largely listed as inhibitors; 220,000 compounds, 7.3% hits;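 also: potency is read from the fitted curve at half-maximal effect; plate controls were no enzyme wells and a reference inhibitor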
Target sequence (P00352 whole entry, looked up): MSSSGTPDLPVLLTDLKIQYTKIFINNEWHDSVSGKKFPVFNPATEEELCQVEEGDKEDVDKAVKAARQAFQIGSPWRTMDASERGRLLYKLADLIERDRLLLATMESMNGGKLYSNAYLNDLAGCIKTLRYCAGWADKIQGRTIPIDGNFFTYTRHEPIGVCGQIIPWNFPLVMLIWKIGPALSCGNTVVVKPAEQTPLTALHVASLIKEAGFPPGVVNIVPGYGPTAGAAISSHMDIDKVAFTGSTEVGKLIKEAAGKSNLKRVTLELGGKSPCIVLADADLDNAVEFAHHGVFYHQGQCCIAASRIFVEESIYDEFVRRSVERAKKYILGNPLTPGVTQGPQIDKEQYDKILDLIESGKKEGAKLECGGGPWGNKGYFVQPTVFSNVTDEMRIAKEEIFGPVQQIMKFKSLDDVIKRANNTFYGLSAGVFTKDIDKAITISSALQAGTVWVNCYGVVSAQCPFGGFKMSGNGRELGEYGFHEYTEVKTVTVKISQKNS
* = called active by the depositor; ? = inconclusive; · = no result shown; [ ] = dose if it differs, or a comment. Unless noted, calls follow the shape of the dose curve; as a rule, active = well fitted inhibition curve with a large enough effect (not every such curve was filed as active); inconclusive = small, poorly fitted or top-dose-only effect, or another doubt; inactive = no such curve, though single readings can be large or run the other way. Unless noted, % is scaled to controls: 0 for no effect and ±100 for the full control effect.

SMILES	LMNA splice mod	PNC inhibitor	Luc counter	HPGD inh	ALDH1A1 block
NNC(=O)c1ccc([N+](=O)[O-])c(CS(=O)(=O)c2ccc(Cl)cc2)c1	9%	-11	-5%	-19%	11µM*
CCS(=O)(=O)N1CC(=O)N(c2cccc(Cl)c2C)C(C)(C(=O)NC2CCCCC2)C1 (stereo not drawn)	-10%[46 µM]	·	·	·	·
Cc1oc2cc3c(C(=O)N4CCCCC4)c(C)oc3cc2c1C(=O)N1CCCCC1	?	-6	-4%	4.5µM*	?
CCCCC/C=C\C/C=C\C/C=C\CCCCCCC(=O)NC(C)C(=O)O (stereo not drawn)	·	·	2%	-5%	-5%
COc1ccc(S(=O)(=O)NCC(c2ccco2)N2CCN(c3ccccc3F)CC2)cc1OC (stereo not drawn)	-11%[46 µM]	·	·	·	·
CC(C)(C)C1CCc2c(sc(NC(=O)C3CCCO3)c2C(N)=O)C1 (stereo not drawn)	18%	?	0%	-9%	?
CC(C)c1ccccc1NC(=O)COc1ccc(C(=O)NCCc2ccccc2)cc1	?	2	3%	-5%	0%
COC(=O)c1ccccc1NC(=S)NC(=O)c1cccc2ccccc12	4%	-1	-3%	-24%	10µM*
C[C@@H]1CC2(OC3C[C@@]4(C)C5=CC[C@H]6C(C)(C)C(O[C@@H]7OC[C@@H](O)[C@H](O)[C@H]7O)CC[C@@]67C[C@@]57CC[C@]4(C)C31)OC(O)C1(C)OC21 (stereo partly drawn)	·	·	·	-8%	?
CC[C@@H](c1ccccc1)n1c(=O)n2n(c1=O)[C@H]1[C@H](O)[C@H]3O[C@@H]3/C(=N/OCC(C)C)[C@@H]1CC2	·	·	·	·	10%[13.5 µM]
CCOC(CNC(=O)c1ccc2nc(N3CCC(C)CC3)sc2c1)OCC	-19%	-8	-5%	-10%	14µM*
Cc1sc(NC(=O)c2ccco2)nc1-c1ccccc1	2%	?	7%	14µM*	-5%
COc1ccc(-c2cc(=O)c3c(O)cc(O)cc3o2)cc1	?	·	-3%	-20%	-1%
Cc1nc2cnc(Oc3ccccc3)nc2n(CCC#N)c1=O	·	·	-3%	-15%	?
Cc1cc(=O)[nH]c(SCC(=O)Nc2nnc(CC(C)C)s2)n1	-12%	2	2%	32µM*	-4%
CCCCC/C=C\C[C@@H](O)/C=C/C=C\C/C=C\CCCC(=O)O	·	·	-1%	-4%	-1%
Clc1ccccc1CSc1nnc(-c2cccnc2)n1Cc1ccco1	?	?	-1%	28µM*	7.9µM*
COc1ccc(NC(=O)c2cc3c(Cl)nc4ccccc4c3s2)c(OC)c1	-10%	15	-1%	-17%	-7%
Cc1nn(C(C)c2n[nH]c(=S)n2-c2cccc(Cl)c2)c(C)c1[N+](=O)[O-] (stereo not drawn)	2%	86	6%	22µM*	5%
Cc1nc(N)sc1-c1csc(N(C)c2ccc(O)cc2)n1	?	9	6%	14µM*	14µM*
Cc1cc[n+](-c2[nH]c(=O)sc2/C=N/N=C(\[O-])CCn2c3ccccc3c3ccccc32)cc1	·	·	·	·	-9%
Cc1sc(NC(=O)c2cc(-c3ccc(Cl)cc3)nc3ccccc23)c(C(N)=O)c1C	?	25	0%	13µM*	25µM*
CCn1ncc(C(=O)Nc2cc(C)on2)c1C	4%	49	1%	1%	19%
COC1CC(O[C@H]2/C(C)=C/CC3CC(C[C@]4(CCC(C)C(C5CCCCC5)O4)O3)OC(=O)[C@H]3C=C(C)/C(=N/O)C4OC/C(=C\C=C\[C@@H]2C)[C@@]43O)OC(C)C1O (stereo partly drawn)	?	·	3%	-3%	4%
CCCCC/C=C\C=C\[C@H](O)CCCCCCCC(=O)O	·	·	·	·	8%
SMILES	LMNA splice mod	PNC inhibitor	Luc counter	HPGD inh	ALDH1A1 block
O=C(N1CCN(c2ccccc2)CC1)C12CC3CC(CC(C3)C1)C2	?	-8	-1%	-9%	?
Cc1ccc2c(=O)cc(CSc3ncn[nH]3)[nH]c2c1C	-1%[46 µM]	·	·	·	·
Cc1cc(F)ccc1NC(=O)c1c(C)oc2c1C1=NCCN1C=N2	-10%[46 µM]	·	·	·	·
Cc1ccc(OCC(O)C(C)NC(C)C)c2c1CCC2 (stereo not drawn)	?	·	-3%	-9%	-13%
Cc1cc(C)c2cc(CN(CCO)C(c3nnnn3Cc3ccc(F)cc3)C(C)C)c(=O)[nH]c2c1 (stereo not drawn)	?	-30	4%	1%	13µM*
COc1ccc(Cc2nnc(NC(=O)Cc3cccs3)s2)cc1OC	-4%	-100*	-4%	?	?
CC1CCCN(c2nc(NCc3ccco3)nc(N)c2[N+](=O)[O-])C1 (stereo not drawn)	?	16	-1%	-22%	2µM*
COc1ccc(/C(C)=N\NS(C)(=O)=O)c(OC)c1	1%	-84*	-9%	?	8%
CCCc1cnc2c(c1SCc1ccc(C(F)(F)F)cc1)c(=O)n(C)c(=O)n2C	-1%[46 µM]	·	·	·	·
CCOC(=O)c1cnc(NCc2ccc(OC)cc2OC)c2ccccc12	-13%[46 µM]	·	·	·	·
CS(=O)(=O)N1CCN(C(=O)c2ccc(-c3ccccc3)cc2)CC1	-2%	-83*	0%	-11%	-11%
N#Cc1cccc(-c2nc3cnc(Oc4cccc(Cl)c4)nc3n(C3CC3)c2=O)c1	?	·	·	·	25µM*
Cn1c(-c2ccccc2)cnc1NCc1cc2c(cc1[N+](=O)[O-])OCO2	-18%	14	-3%	-16%	13µM*
Cc1ccc(Cn2c3ccccc3c3cn[nH]c(=O)c32)cc1	1%	-108*	2%	-18%	?
CCN(CC)CCCNC(=O)c1ccc(Cc2nc3ccccc3[nH]2)cc1	·	·	-1%	-4%	0%
Cc1ccccc1OCC(=O)O/N=C(\N)Cc1cccs1	7%[0.0737 µM]	70	0%	-15%	7.1µM*
CCN(CC)C(=O)CSc1nc2ccccc2c(=O)[nH]1	-17%	?	4%	8.9µM*	?
CC1CCC(NC(=O)c2ccc3c(c2)N(Cc2cccc(Cl)c2)C(=O)c2ccccc2S3=O)CC1 (stereo not drawn)	10%[46 µM]	·	·	·	·
CC(=O)Nc1c(O)nc(SCC(=O)Nc2ccc(C(C)=O)cc2)[nH]c1=O	2%	-26	0%	-27%	11µM*
Cc1onc(-c2ccc(Cl)cc2)c1-c1ccnn1S(=O)(=O)c1cccc(C(F)(F)F)c1	-1%[46 µM]	·	·	·	3%
O=C(NC(=S)NCc1ccccc1)c1ccccc1[N+](=O)[O-]	22%[46 µM]	·	4%	·	-10%
C[C@H](NC(=O)c1nc[nH]c1C(=O)NC(c1ccccc1)c1ccccc1)C(=O)OC(C)(C)C	·	·	·	·	2µM*
CCN(CC)C(=O)CN(c1ccc(C)cc1)S(=O)(=O)c1ccc(SC)cc1	8%	33	-2%	-8%	14µM*
O=C(c1ccccc1F)N1CCN(c2ccc([N+](=O)[O-])c(N3CCOCC3)c2)CC1	·	·	-5%	·	0.71µM*
COc1cc(C)nc(N2CCCC(C(=O)Nc3ccccc3Br)C2)n1 (stereo not drawn)	-1%[46 µM]	·	0%	·	9%
CC(C)N(CCC(=O)c1ccc2ccccc2c1)Cc1ccccc1	?	·	-2%	?	0.28µM*
CCN1CCN(C(=O)Nc2cc(Cl)ccc2OC)CC1	-17%[46 µM]	·	-1%	·	6%
Cc1[nH]n(C(N)=S)c(=O)c1N=Nc1ccc2ccccc2c1	?	·	1%	·	7.9µM*
O=C(COc1ccc(Cl)cc1Cl)N1CCCN(C(=O)COc2ccc(Cl)cc2Cl)CC1	2%	3	-3%	0%	8%
CC1CCCCN1S(=O)(=O)c1ccc(S(=O)(=O)N(Cc2ccccc2)Cc2ccco2)cc1 (stereo not drawn)	-10%	-100*	0%	-11%	7.1µM*
